Assay outcomes from PubChem BioAssay.
IL-1B inflam inh = qHTS for Inhibitors of Inflammasome Signaling: IL-1-beta AlphaLISA Primary Screen; AID 743279, 2014; THP-1 LPS/ATP IL-1B secretion, AlphaLISA, 16 h; active compounds read low; activity change, % at 57.5 µM; 360,000 compounds, 4.7% hits; in the data active means activity change below about -50%; inconclusive means mostly about -30% to -49%
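THP-1 cells pretreated 1 hr with compounds (up to 57.5 uM final), then stimulated with LPS (250 ng/mL final) plus ATP (1.25 mM final); secreted IL-1B measured by AlphaLISA after 16 hr, decreased signal indicating inhibition.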
HT1080NT lethal = qHTS for induction of synthetic lethality in tumor cells producing 2HG: qHTS for the HT-1080-NT fibrosarcoma cell line. HT-1080-NT fibrosarcoma viability, CellTiter-Glo ATP luminescence, 48 h. Potency, µM (doses to about 46.1 µM), inactives show at the top dose activity, negative = less viability, usual class: cytotoxic. 360,000 compounds, 1.6% hits;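 further: NT is the 2HG producing partner of a matched IDH1 knockdown line; potency means the concentration at half of the fitted maximal effect; 0% = DMSO-treated cells and -100% = media-only wells without cells; nearly all actives have a fitted effect of over 55% in size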
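HT-1080-NT fibrosarcoma cells (2HG-overproducing), 750 cells/well in RPMI with 5% FBS, dosed after 2 h and incubated 48 h at 37C. CellTiter-Glo luminescence normalized to DMSO and no-cell wells; concentration-response curves fitted and classed.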
TDP1 cell CPT = qHTS for Inhibitors of human tyrosyl-DNA phosphodiesterase 1 (TDP1): qHTS in cells in presence of CPT. Potency, µM (series often up to 46.2 µM), for the others: at the top dose activity change, negative = growth inhibition, usual class: inhibitors. chicken DT40 Tdp1-/-;hTDP1 cells + 20 nM CPT, ATP luminescence, 48 h. 420,000 compounds, 12% hits. AID 686979, 2013; further: potency means the concentration at half of the fitted maximal effect; nearly all actives have a fitted effect of over 55% in size
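Cell growth measured by CellTiter-Glo luminescence after a minimum 48 h, 37 C compound exposure with 20 nM CPT in Tdp1-knockout DT40 cells stably expressing hTDP1, seeded 400/well; qHTS titration format.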
TDP1 cell noCPT = qHTS for Inhibitors of human tyrosyl-DNA phosphodiesterase 1 (TDP1): qHTS in cells in absence of CPT. Potency, µM (doses to about 46.2 µM), for the others: top-dose activity change, negative = growth inhibition, most hits filed as inhibitors. 420,000 compounds, 15% hits. AID 686978, 2013. DT40 Tdp1-/- hTDP1 cells, no CPT, ATP luminescence, 48 h; further: potency means the concentration at half of the fitted maximal effect; nearly all actives have a fitted effect of over 55% in size
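Readout: luminescence from CellTiter-Glo after 30 min in the dark at RT. Cells: DT40 Tdp1-/- with stable hTDP1, 400/well. Exposure: compounds alone, ≥48 hr, 37 °C.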
HT1080 IDH1KD tx = qHTS for induction of synthetic lethality in tumor cells producing 2HG: qHTS for the HT-1080-IDH1KD cell line; 360,000 compounds, 2% hits; Potency, µM (highest dose often 46.1 µM), for inactives: top-dose activity, negative = toxicity, most hits filed as cytotoxic; HT-1080 IDH1 knockdown viability, ATP luminescence, 48 h;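 further: potency means the concentration at half of the fitted maximal effect; 0% = DMSO wells and -100% = cell-free medium wells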
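IDH1KD HT-1080 cells, 750/well, RPMI + 5% FBS; compound pinned after 2 h settling; 48 h, 37 °C; CellTiter-Glo luminescence; % activity normalised to DMSO and no-cell wells; curves fitted, classed by r2 and efficacy.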
* hit, by the source's call. Only some compounds are listed: those with a hit (about 19% of all), similar ones and a draw of the others. Unless noted, the call rests on the fitted dose curve; in most records, active means well fitted curve in the direction sought with a large enough effect; inconclusive means small, poorly fitted or top-dose-only effect, or another doubt; inactive means no such curve, though single readings can be large; an effect the other way counts as inactive or inconclusive. Unless noted, on the % scale 0 is the no-effect control and ±100 the full control effect.

For Clc1ccc2[nH]cc(-c3nnnn3-c3ccccc3)c2c1 the results were IL-1B inflam inh -1, HT1080NT lethal inconclusive, TDP1 cell CPT 21µM*, TDP1 cell noCPT inconclusive and HT1080 IDH1KD tx inconclusive.
For CC(C)CN(C(=O)C1CCCO1)c1c(N)n(CC(C)C)c(=O)[nH]c1=O (stereo unspecified) the results were IL-1B inflam inh 9, HT1080NT lethal 0%, TDP1 cell CPT -15%, TDP1 cell noCPT 0% and HT1080 IDH1KD tx -15%.
For O=C(NCCCN1CCOCC1)[C@@H]1CSC2c3ccccc3C(=O)N21 (stereo partly specified) the results were IL-1B inflam inh 12, HT1080NT lethal 7%, TDP1 cell CPT 22%, TDP1 cell noCPT -6% and HT1080 IDH1KD tx 7%.
Screening O=C(Nc1ccc2c(c1)CCCN2C(=O)c1cccs1)c1ccc(F)c(F)c1 returned TDP1 cell CPT 16µM* and TDP1 cell noCPT 21µM*.
COc1ccc(OC)c(CN2C(=O)c3ccccc3C2c2nnnn2Cc2ccccc2)c1 (stereo unspecified) was read as IL-1B inflam inh -14, HT1080NT lethal 7%, TDP1 cell CPT inconclusive, TDP1 cell noCPT 21µM* and HT1080 IDH1KD tx -1%.
`Cc1cc(C)c(NC(=O)Cc2ccc(-n3c(C)nc4cccnc43)cc2)c(C)c1` gave TDP1 cell CPT 18µM* and TDP1 cell noCPT 21µM*.
`O=C(NCCc1ccccc1)c1cc2sccc2n1Cc1ccc(F)cc1` gave TDP1 cell CPT -26% and TDP1 cell noCPT -29%.
C=CCC1(CC=C)CCCN1C(=O)c1cc(COc2cccc(C(F)(F)F)c2)on1 was read as IL-1B inflam inh -9, HT1080NT lethal -2%, TDP1 cell CPT 15µM*, TDP1 cell noCPT 15µM* and HT1080 IDH1KD tx -23%.
Screening O=C(NC12CC3CC(CC(C3)C1)C2)N1CCN(C(=O)c2ccco2)CC1 returned IL-1B inflam inh 42, HT1080NT lethal 1%, TDP1 cell CPT -4%, TDP1 cell noCPT -18% and HT1080 IDH1KD tx -5%.
NS(=O)(=O)c1ccc(NC(=O)/C=C/c2cccc(Cl)c2)cc1 was read as IL-1B inflam inh -26, HT1080NT lethal -2%, TDP1 cell CPT inconclusive, TDP1 cell noCPT inconclusive and HT1080 IDH1KD tx -9%.
O=C(Nc1ccc(Br)cc1F)c1cccnc1 was read as IL-1B inflam inh -24, HT1080NT lethal 7%, TDP1 cell CPT inconclusive, TDP1 cell noCPT -15% and HT1080 IDH1KD tx 5%.
Screening COc1ccc(N2CC(NC(=O)C3CC3)CC2=O)cc1 (stereo unspecified) returned TDP1 cell CPT 14% and TDP1 cell noCPT -12%.
For O=[N+]([O-])c1cc(F)cc(F)c1Nc1cc(F)cc(F)c1 the results were IL-1B inflam inh 14, HT1080NT lethal -1%, TDP1 cell CPT 2%, TDP1 cell noCPT -13% and HT1080 IDH1KD tx 12%.
O=C(Cc1ccc(F)cc1)N1CCN(c2ccc([N+](=O)[O-])cc2)CC1 was read as IL-1B inflam inh -3, HT1080NT lethal -2%, TDP1 cell CPT 21µM*, TDP1 cell noCPT inconclusive and HT1080 IDH1KD tx -2%.
`CC(C)CC1C(=O)N(Cc2cn(CCC3OCCO3)nn2)CCS(=O)(=O)N1Cc1ccc(-c2cccc(N(C)C)c2)cc1` (stereo unspecified) gave IL-1B inflam inh -18, HT1080NT lethal inconclusive, TDP1 cell CPT inconclusive, TDP1 cell noCPT 21µM* and HT1080 IDH1KD tx -27%.
Screening Cc1ccc(/C=C/C(=O)NCc2ccc(S(N)(=O)=O)cc2)o1 returned IL-1B inflam inh -4, HT1080NT lethal 12%, TDP1 cell CPT 5%, TDP1 cell noCPT 10% and HT1080 IDH1KD tx 18%.
Cc1ccc(C)c(NC(=S)/C(=C(\[O-])c2ccc(Cl)s2)[n+]2ccccc2)c1 was read as IL-1B inflam inh 43, HT1080NT lethal -8%, TDP1 cell CPT -18%, TDP1 cell noCPT -14% and HT1080 IDH1KD tx 0%.
C[C@@H]1CN([C@H](C)CO)S(=O)(=O)c2ccc(-c3ccc(C#N)cc3)cc2O[C@H]1CN(C)C(=O)Nc1cc(F)ccc1F was read as IL-1B inflam inh -8, HT1080NT lethal inconclusive, TDP1 cell CPT 6.5µM*, TDP1 cell noCPT 2.3µM* and HT1080 IDH1KD tx -28%.
`NC1=NC(c2ccc(Cl)cc2)C(C(=O)c2ccccc2)N1` (stereo unspecified) gave IL-1B inflam inh 100, HT1080NT lethal 18µM*, TDP1 cell CPT inconclusive, TDP1 cell noCPT 12µM* and HT1080 IDH1KD tx 15µM*.
O=C(CSc1ccccc1C(=O)N1CCN(c2ccc([N+](=O)[O-])cc2)CC1)N1CCCC1 was read as IL-1B inflam inh -15, HT1080NT lethal inconclusive, TDP1 cell CPT 12µM*, TDP1 cell noCPT 15µM* and HT1080 IDH1KD tx -6%.
Screening O=[N+]([O-])c1ccc(-c2c[nH]c(=S)[nH]2)cc1 returned IL-1B inflam inh 12, HT1080NT lethal 0%, TDP1 cell CPT 16µM*, TDP1 cell noCPT inconclusive and HT1080 IDH1KD tx 5%.
For Cc1ccc(-n2ncc3c2CC(C)(C)CC3NC(=O)C2CCOCC2)cc1 (stereo unspecified) the results were IL-1B inflam inh 11, HT1080NT lethal 4%, TDP1 cell CPT -10%, TDP1 cell noCPT -15% and HT1080 IDH1KD tx 10%.
For Cc1cccc(C)c1NC(=O)CSc1nnc(-c2ccoc2C)n1CCc1ccccc1 the results were IL-1B inflam inh -18, HT1080NT lethal 4%, TDP1 cell CPT -29%, TDP1 cell noCPT -9% and HT1080 IDH1KD tx 13%.
For CC1(C)NC(=O)N(CC(O)CN(c2ccccc2)S(=O)(=O)c2ccccc2[N+](=O)[O-])C1=O (stereo unspecified) the results were IL-1B inflam inh 7, HT1080NT lethal 7%, TDP1 cell CPT 9%, TDP1 cell noCPT -6% and HT1080 IDH1KD tx 22%.
For Cn1cc(CN2CCCC(C(=O)c3cccs3)C2)c(-c2cccc(Cl)c2)n1 (stereo unspecified) the results were IL-1B inflam inh -28, HT1080NT lethal -20%, TDP1 cell CPT inconclusive, TDP1 cell noCPT 16µM* and HT1080 IDH1KD tx -15%.
For O=C(Nc1cccc(S(=O)(=O)NC2=NCCC2)c1)c1c(F)cccc1Cl the results were IL-1B inflam inh 3, HT1080NT lethal 9%, TDP1 cell CPT inconclusive, TDP1 cell noCPT inconclusive and HT1080 IDH1KD tx 13%.
For COc1ccc(OC)c(CCNC(=O)c2c3c(nc4ccccc24)C(=O)N(C2CCCCC2)C3)c1 the results were TDP1 cell CPT inconclusive and TDP1 cell noCPT 18µM*.
`CCN(CC)CCNC(=S)Nc1ccc2nc(N3CCCC3)cc(C)c2c1` gave IL-1B inflam inh -66*, HT1080NT lethal inconclusive, TDP1 cell CPT 13µM*, TDP1 cell noCPT 10µM* and HT1080 IDH1KD tx inconclusive.
For O=C(NCc1cccnc1)[C@@H]1CC=C[C@@H]2CCN(Cc3ccc(Cl)c(Cl)c3)C(=O)[C@@H]21 the results were IL-1B inflam inh -7, HT1080NT lethal -2%, TDP1 cell CPT inconclusive, TDP1 cell noCPT inconclusive and HT1080 IDH1KD tx -1%.
`COc1ccc2nc(C)cc(N3CCN(S(=O)(=O)c4ccccc4F)CC3)c2c1` gave IL-1B inflam inh inconclusive, HT1080NT lethal -11%, TDP1 cell CPT inconclusive, TDP1 cell noCPT 3.3µM* and HT1080 IDH1KD tx -4%.
